In PMC4081100, “A DNA-binding-site landscape and regulatory network analysis for NAC transcription factors in Arabidopsis thaliana”:

Experiments:
Assay in all cases: universal protein binding microarray (PBM); transcription factors of Arabidopsis thaliana; high values mean tight binding
[1] = molecular target: T1, GST-ANAC092(1-176) (Arabidopsis thaliana, UniProt Q9FKA0 1-176); conditions: protein: recombinant; tags: GST; chain copies: 2; dsDNA, one strand shown
T1 sequence: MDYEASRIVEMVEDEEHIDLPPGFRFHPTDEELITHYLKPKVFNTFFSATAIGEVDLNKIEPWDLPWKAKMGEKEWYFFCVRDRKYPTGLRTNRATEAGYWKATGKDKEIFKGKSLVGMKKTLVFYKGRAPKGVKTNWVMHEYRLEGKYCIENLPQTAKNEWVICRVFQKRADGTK
Procedure, shortened: (§1)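 GST-tagged NAC-domain, full-length or DNA-binding-domain proteins were induced in cells, with zinc acetate added for zinc-finger proteins. They were purified on glutathione–Sepharose 4B and quantified by A280 or anti-GST western blot. Each was applied at 200 to 500 nM final, in duplicate, to custom all-10-mer Agilent 4 × 180K arrays made double-stranded by primer extension, with gapped and ungapped 8-mers scored. Binding is the normalised enrichment score (E-score).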

[2] = molecular target: T2, GST-ANAC019 NAC domain (Arabidopsis thaliana, UniProt Q9C932 14-162); conditions: protein: recombinant; tags: GST; chain copies: 2; dsDNA, one strand shown
T2 sequence: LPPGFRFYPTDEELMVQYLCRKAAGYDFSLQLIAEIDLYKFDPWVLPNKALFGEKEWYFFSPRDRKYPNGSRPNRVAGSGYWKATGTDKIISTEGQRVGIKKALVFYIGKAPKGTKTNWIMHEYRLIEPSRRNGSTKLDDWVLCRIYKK
Procedure, shortened: as §1

[3] = molecular target: T3, GST-ANAC055(1-171) (Arabidopsis thaliana, UniProt Q9LDY8 1-171); conditions: protein: recombinant; tags: GST; chain copies: 2; dsDNA, one strand shown
T3 sequence: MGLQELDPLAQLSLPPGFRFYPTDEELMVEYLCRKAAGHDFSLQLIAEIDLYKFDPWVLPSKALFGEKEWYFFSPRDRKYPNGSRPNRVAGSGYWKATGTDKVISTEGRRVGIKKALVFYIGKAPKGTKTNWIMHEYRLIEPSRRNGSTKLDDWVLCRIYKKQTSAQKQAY
Procedure, shortened: as §1

[4] = molecular target: T4, GST-ATAF1 NAC domain (Arabidopsis thaliana, UniProt Q39013 7-158); conditions: protein: recombinant; tags: GST; chain copies: 2; dsDNA, one strand shown
T4 sequence: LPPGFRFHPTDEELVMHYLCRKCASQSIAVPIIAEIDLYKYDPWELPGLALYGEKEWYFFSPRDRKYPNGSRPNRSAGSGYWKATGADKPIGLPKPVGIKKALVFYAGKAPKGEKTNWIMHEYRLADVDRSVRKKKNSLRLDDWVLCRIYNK
Procedure, shortened: as §1

[5] = molecular target: T5, GST-ANAC092(1-285) full length (Arabidopsis thaliana, UniProt Q9FKA0 1-285); conditions: protein: recombinant; tags: GST; chain copies: 2; dsDNA, one strand shown
T5 sequence: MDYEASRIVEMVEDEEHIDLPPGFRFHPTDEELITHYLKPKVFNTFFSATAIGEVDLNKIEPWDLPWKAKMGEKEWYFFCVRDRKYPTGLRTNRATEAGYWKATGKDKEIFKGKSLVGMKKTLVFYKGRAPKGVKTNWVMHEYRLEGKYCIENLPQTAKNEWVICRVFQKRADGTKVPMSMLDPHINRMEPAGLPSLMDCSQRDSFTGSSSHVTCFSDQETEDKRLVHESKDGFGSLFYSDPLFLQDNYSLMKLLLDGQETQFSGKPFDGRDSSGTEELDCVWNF
Procedure, shortened: as §1

[6] = molecular target: T6, GST-NAP(1-166) (Arabidopsis thaliana, UniProt O49255 1-166); conditions: protein: recombinant; tags: GST; chain copies: 2; dsDNA, one strand shown
T6 sequence: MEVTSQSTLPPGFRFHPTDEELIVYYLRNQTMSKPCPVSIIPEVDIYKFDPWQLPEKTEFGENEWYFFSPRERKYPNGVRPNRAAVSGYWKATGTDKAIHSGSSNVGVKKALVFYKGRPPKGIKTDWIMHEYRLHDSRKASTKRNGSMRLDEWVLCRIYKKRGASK
Procedure, shortened: as §1

[7] = molecular target: T7, GST-NST2(1-184) (Arabidopsis thaliana, UniProt Q9M274 1-184); conditions: protein: recombinant; tags: GST; chain copies: 2; dsDNA, one strand shown
T7 sequence: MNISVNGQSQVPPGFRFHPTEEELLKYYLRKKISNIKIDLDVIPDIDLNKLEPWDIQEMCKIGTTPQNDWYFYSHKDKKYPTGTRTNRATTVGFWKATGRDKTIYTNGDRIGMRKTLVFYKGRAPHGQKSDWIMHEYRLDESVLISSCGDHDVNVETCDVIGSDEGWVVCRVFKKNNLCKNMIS
Procedure, shortened: as §1

[8] = molecular target: T8, GST-NTL8 NAC domain (Arabidopsis thaliana, UniProt Q9XIN7 14-156); conditions: protein: recombinant; tags: GST; chain copies: 2; dsDNA, one strand shown
T8 sequence: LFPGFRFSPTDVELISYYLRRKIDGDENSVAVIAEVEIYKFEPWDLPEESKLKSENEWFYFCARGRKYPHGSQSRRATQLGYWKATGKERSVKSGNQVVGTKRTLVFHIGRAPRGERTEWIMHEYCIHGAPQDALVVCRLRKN
Procedure, shortened: as §1

[9] = molecular target: T9, GST-SND1(1-203) (Arabidopsis thaliana, UniProt Q9LPI7 1-203); conditions: protein: recombinant; tags: GST; chain copies: 2; dsDNA, one strand shown
T9 sequence: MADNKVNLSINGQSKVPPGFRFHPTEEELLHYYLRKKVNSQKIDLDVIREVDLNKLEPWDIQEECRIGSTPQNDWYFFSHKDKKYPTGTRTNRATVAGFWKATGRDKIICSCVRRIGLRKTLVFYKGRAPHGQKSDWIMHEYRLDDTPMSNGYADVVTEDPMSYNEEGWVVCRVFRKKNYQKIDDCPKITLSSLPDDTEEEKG
Procedure, shortened: as §1

[10] = molecular target: T10, GST-VND3 NAC domain (Arabidopsis thaliana, UniProt Q9FH59 12-162); conditions: protein: recombinant; tags: GST; chain copies: 2; dsDNA, one strand shown
T10 sequence: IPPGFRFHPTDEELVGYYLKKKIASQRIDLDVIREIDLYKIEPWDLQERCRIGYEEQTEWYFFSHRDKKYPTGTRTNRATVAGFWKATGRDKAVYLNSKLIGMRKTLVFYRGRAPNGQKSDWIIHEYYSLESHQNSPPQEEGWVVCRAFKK
Procedure, shortened: as §1

[11] = molecular target: T11, GST-VND7 NAC domain (Arabidopsis thaliana, UniProt Q9C8W9 9-158); conditions: protein: recombinant; tags: GST; chain copies: 2; dsDNA, one strand shown
T11 sequence: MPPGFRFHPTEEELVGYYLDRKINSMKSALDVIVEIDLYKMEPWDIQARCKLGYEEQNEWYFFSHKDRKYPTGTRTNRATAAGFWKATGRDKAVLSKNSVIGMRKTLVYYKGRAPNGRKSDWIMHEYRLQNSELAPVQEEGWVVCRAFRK
Procedure, shortened: as §1

[12] = molecular target: GST-NTL6(1-168) (Arabidopsis thaliana, UniProt Q9SCK6 1-168); conditions: protein: recombinant; tags: GST; chain copies: 2; dsDNA, one strand shown
Chain of GST-NTL6(1-168) (Q9SCK6 1-168): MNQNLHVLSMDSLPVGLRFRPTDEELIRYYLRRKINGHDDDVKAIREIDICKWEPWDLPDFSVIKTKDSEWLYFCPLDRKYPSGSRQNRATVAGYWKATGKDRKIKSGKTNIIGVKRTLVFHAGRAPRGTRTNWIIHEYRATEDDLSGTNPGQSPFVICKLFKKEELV
Procedure, shortened: as §1

[13] = molecular target: GST-WRKY1(266-371) (Arabidopsis thaliana, UniProt Q9SI37 266-371); conditions: protein: recombinant; tags: GST; dsDNA, one strand shown
Chain of GST-WRKY1(266-371) (Q9SI37 266-371): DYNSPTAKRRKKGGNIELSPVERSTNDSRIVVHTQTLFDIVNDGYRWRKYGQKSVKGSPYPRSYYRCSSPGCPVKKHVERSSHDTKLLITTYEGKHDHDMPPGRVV
Procedure, shortened: as §1

| Sequence | binding signal [1] [E-score] | binding signal [2] [E-score] | binding signal [3] [E-score] | binding signal [4] [E-score] | binding signal [5] [E-score] | binding signal [6] [E-score] | binding signal [7] [E-score] | binding signal [8] [E-score] | binding signal [9] [E-score] | binding signal [10] [E-score] | binding signal [11] [E-score] | binding signal [12] [E-score] | binding signal [13] [E-score] |
| --- | --- | --- | --- | --- | --- | --- | --- | --- | --- | --- | --- | --- | --- |
| ACGTTACG | 0.389 | 0.302 | 0.299 | 0.268 | 0.441 | 0.341 | 0.287 | 0.13 | 0.44 | 0.333 | 0.39 |  |  |
| AATGCGTA | 0.371 |  | 0.0991 | 0.142 | 0.387 | 0.183 | 0.212 |  | 0.414 | 0.148 | 0.118 |  |  |
| ACGCCATC | 0.421 |  | 0.098 | 0.0609 | 0.453 | 0.171 | 0.237 |  | 0.41 | 0.125 | 0.108 |  |  |
| ACGCTACC | 0.455 | 0.118 |  | 0.144 | 0.48 | 0.0969 | 0.34 |  | 0.475 | 0.0872 | 0.181 |  |  |
| ACGTTACA | 0.354 |  | 0.157 | 0.244 | 0.404 | 0.23 | 0.222 |  | 0.362 | 0.217 | 0.153 |  |  |
| GACACGGC | 0.235 | 0.42 | 0.351 | 0.278 | 0.387 | 0.237 |  | 0.0582 | 0.116 | 0.328 | 0.348 |  |  |
| GTTAAGGA | 0.116 | 0.178 | 0.165 | 0.11 | 0.0916 |  | 0.16 | 0.273 | 0.276 | 0.176 |  | 0.424 | 0.0559 |
| GCACGTAA | 0.461 | 0.478 | 0.433 | 0.381 | 0.467 | 0.427 | 0.218 | 0.189 | 0.225 | 0.454 | 0.454 |  |  |
| GTCAACAA |  |  | 0.163 | 0.191 | 0.136 | 0.075 | 0.101 | 0.0573 | 0.177 |  | 0.07 | 0.0834 | 0.478 |
| TCACGCCA | 0.436 | 0.223 | 0.156 | 0.178 | 0.454 | 0.0509 | 0.263 |  | 0.358 | 0.0902 |  |  |  |
| ACTTTCCT |  |  | 0.171 | 0.0923 | 0.0813 |  | 0.144 | 0.4 | 0.145 |  | 0.121 | 0.292 | 0.171 |
| CCAAGCAA | 0.31 | 0.147 | 0.0877 | 0.0528 | 0.356 |  | 0.295 | 0.0676 | 0.405 | 0.119 |  | 0.309 |  |
| ACGCGACC | 0.283 | 0.0639 |  |  | 0.423 |  | 0.0828 |  | 0.367 |  | 0.0778 |  | 0.342 |
| ATAAGGAA | 0.118 |  | 0.0899 | 0.129 | 0.217 |  | 0.136 | 0.332 | 0.201 | 0.152 |  | 0.423 |  |
